Shown are actives, neighbours in structure and some others; about 19% of the full set was active somewhere.
TDP1 cell CPT: growth inhibition of DT40 Tdp1-/-;hTDP1 cells with camptothecin (screen for TDP1 inhibitors) | chicken DT40 Tdp1-/-;hTDP1 cells + 20 nM CPT, ATP luminescence, 48 h | Potency, µM (top dose mostly 46.2 µM), for the others: at the highest dose activity change, negative = growth inhibition, actives largely listed as inhibitors | 420,000 tested, 12% active | AID 686979; further: potency means the concentration at half of the fitted maximal effect; nearly all actives have a fitted effect of over 55% in size
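Chicken DT40 Tdp1-/- cells stably complemented with human TDP1 were seeded at 400 cells/well in medium containing 20 nM camptothecin, exposed to pin-transferred compounds, and grown at 37 °C for at least 48 hr. Viability was read as ATP luminescence.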
DT40 TDP1 no CPT: qHTS for Inhibitors of human tyrosyl-DNA phosphodiesterase 1 (TDP1): qHTS in cells in absence of CPT; DT40 Tdp1-/- hTDP1 cells, no CPT, ATP luminescence, 48 h; Potency, µM (titrated, usually from 46.2 µM), for the others: at the highest dose activity change, negative = growth inhibition, hits mostly inhibitors; 420,000 tested, 15% active; further: potency means the concentration at half of the fitted maximal effect; nearly all actives have a fitted effect of over 55% in size
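Growth of hTDP1-complemented DT40 Tdp1-knockout cells is measured by ATP luminescence after at least 48 hr compound exposure at 37 °C, with DMSO substituting for the 20 nM CPT used in the parallel screen.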
IL-1B inflam inh: inhibitors of inflammasome signaling (IL-1 beta secretion) | THP-1 LPS/ATP IL-1B secretion, AlphaLISA, 16 h; stronger effect = lower value | activity change, % at 57.5 µM | 360,000 tested, 4.7% active; in the data active means activity change below about -50%; inconclusive means mostly about -30% to -49%
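THP-1 cells pretreated 1 hr with compounds (up to 57.5 uM final), then stimulated with LPS (250 ng/mL final) plus ATP (1.25 mM final); secreted IL-1B measured by AlphaLISA after 16 hr, decreased signal indicating inhibition.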
HT1080 IDH1KD tx: HT-1080 IDH1 knockdown cell toxicity (counter line); HT-1080 IDH1 knockdown viability, ATP luminescence, 48 h; Potency, µM (highest dose often 46.1 µM), for inactives: at the highest dose activity, negative = toxicity, usual class: cytotoxic; 360,000 tested, 2% active; AID 686971;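 further: potency means the concentration at half of the fitted maximal effect; 0% = DMSO wells and -100% = cell-free medium wells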
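After a 2 h attachment period, IDH1KD HT-1080 cells took pin-transferred compound for 48 h at 37 °C; ATP-based luminescence after 10 min room-temperature reagent incubation reported viability.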
HT1080NT lethal: kills 2HG-producing HT-1080-NT fibrosarcoma cells | HT-1080-NT fibrosarcoma viability, CellTiter-Glo ATP luminescence, 48 h | Potency, µM (top dose mostly 46.1 µM), without a hit: top-dose activity, negative = less viability, most hits filed as cytotoxic | 360,000 tested, 1.6% active | AID 686970;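 further: NT is the 2HG producing partner of a matched IDH1 knockdown line; potency means the concentration at half of the fitted maximal effect; 0% = DMSO-treated cells and -100% = media-only wells without cells; nearly all actives have a fitted effect of over 55% in size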
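Viability of the 2HG-overproducing fibrosarcoma line after 48 hours of compound exposure at 37 degrees C was determined by luminescence with CellTiter-Glo, and concentration-effect curves were then fitted and categorized.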
* = called active by the depositor; ? = inconclusive; nt = no result given; [ ] = another dose, or the depositor's remark. Unless noted, the call rests on the fitted dose curve; in most records, active means well fitted curve in the direction sought with a large enough effect; inconclusive means small, poorly fitted or top-dose-only effect, or another doubt; inactive means no such curve, though single readings can be large; an effect the other way counts as inactive or inconclusive. Unless noted, on the % scale 0 is the no-effect control and ±100 the full control effect.

SMILES	TDP1 cell CPT	DT40 TDP1 no CPT	IL-1B inflam inh	HT1080 IDH1KD tx	HT1080NT lethal
COc1ccc(/C=N/NC(=O)c2cc(-c3ccc(C)cc3C)nc3ccccc23)cc1COC(C)=O	?	1.5µM*	0	-16%	-4%
CCO[C@H]1OC(C(=O)NCc2nc3ccccc3[nH]2)=C[C@@H](c2cn(C(C)=O)c3ccccc23)[C@@H]1CCCO	?	18µM*	-14	-9%	-9%
CN(C)c1cc[n+](CC(=O)Nc2cccc([N+](=O)[O-])c2)cc1	?	3.3µM*	1	-19%	-6%
Cc1cccc(NC(=O)NC2COc3ccccc3C2)c1C (configuration not stated)	-9%	-1%	nt	nt	nt
O=C(CN(Cc1ccccc1)S(=O)(=O)c1ccc(F)cc1)NCc1ccccn1	-16%	-12%	-7	15%	-8%
Cc1cc2[nH]c(=O)c(=O)[nH]c2cc1S(=O)(=O)NCc1ccc(Cl)cc1	-3%	2%	11	9%	18%
Cn1c(NCc2c[nH]c3ccccc23)nc2ccccc21	?	?	-92*	6%	4%
COc1cccc(-c2ccc3c(c2)N(Cc2cccc(F)c2)C(=O)C(C)S3)c1 (configuration not stated)	?	?	-4	0%	-14%
CCn1cc(C(=O)NCc2cccs2)c(=O)c2cc(S(=O)(=O)N3CCOCC3)ccc21	-4%	2%	0	-5%	-1%
CC1(C)CC(=O)c2c(nc(SCC(=O)Nc3nsc(-c4ccccc4)n3)c(C#N)c2-c2ccccc2)C1	5.2µM*	4.6µM*	?	12%	14%
O=C1CN(C(=O)COC(=O)CCS(=O)(=O)c2ccccc2Cl)c2ccccc2N1	18µM*	?	-25	1%	-16%
CCOC(=O)c1c(C)[nH]c(C)c1C(=O)COC(=O)c1cccc(S(=O)(=O)N(CC)CC)c1	?	29µM*	-12	-11%	0%
CCCCCc1cc(=O)c2ccccc2o1	?	-7%	17	16%	4%
COc1cccc(-c2ccc(NC(=O)C3CCCN(Cc4ccco4)C3)cc2)c1 (configuration not stated)	?	16µM*	-80*	5%	-3%
CS(=O)(=O)c1ccc(C(=O)OCC(=O)NC(=O)C2COc3ccccc3O2)cc1[N+](=O)[O-] (configuration not stated)	16µM*	18µM*	-59*	0%	7%
Cc1ccccc1N1C(=O)C(Cl)=C(N2CCCCCC2)C1=O	29µM*	?	10	-6%	-1%
CCc1ccc(Cn2nnc(C(=O)Nc3ccc(OC)cc3OC)c2N)cc1	2%	-9%	14	-16%	-24%
CCOC(=O)c1oc2ccc(S(=O)(=O)n3nc(-c4cc(OCC)c(OCC)c(OCC)c4)cc3N)cc2c1C	-29%	-26%	nt	nt	nt
COc1ccc(-c2nc(-c3ccc(NC(=O)c4ccc(Br)o4)cc3)no2)cc1OC	18µM*	6.5µM*	-18	?	?
O=C1c2cccnc2C(=O)N1Cc1ccc(F)cc1	1%	-12%	31	7%	-10%
O=C(Nc1ccc(S(=O)(=O)NCc2cccnc2)cc1)c1ccco1	?	?	22	-1%	3%
COc1ccccc1NC(=O)COC(=O)c1ccccc1C(=O)N1CCN(c2ccccc2)CC1	1%	-18%	12	-1%	-3%
CC(=O)c1ccc(NCC2COc3ccccc3O2)c([N+](=O)[O-])c1 (configuration not stated)	?	13µM*	24	-15%	-1%
Nc1c(C(=O)Nc2ccccc2F)sc2nc(-c3cccnc3)ccc12	0%	?	-10	13µM*	?
COc1cccc(-c2nnc(SCC(=O)N(C)c3ccccc3)o2)c1	?	10µM*	nt	nt	nt
SMILES	TDP1 cell CPT	DT40 TDP1 no CPT	IL-1B inflam inh	HT1080 IDH1KD tx	HT1080NT lethal
COC(=O)c1ccc(NC(=O)CC2C(=O)N(c3cccc(F)c3)C(=O)N2CC(C)C)cc1 (configuration not stated)	21µM*	13µM*	nt	nt	nt
Cc1cc(C)c(NC(=O)Cn2c(=O)n(CCC(=O)N3CCc4ccccc4C3)c(=O)c3ccccc32)c(C)c1	13µM*	0.52µM*	nt	nt	nt
Cc1ccc(N2C(=O)CC(Sc3ncn[nH]3)C2=O)cc1C (configuration not stated)	4.6µM*	5.2µM*	-6	0%	-2%
CCCn1c(=N)n(CC(O)COc2ccc(C)cc2)c2ccccc21 (configuration not stated)	4.6µM*	5.2µM*	nt	16µM*	16µM*
Cc1cc2ncn(/N=C/c3ccc([N+](=O)[O-])s3)c2cc1C	?	8.2µM*	0	-6%	-2%
NS(=O)(=O)c1ccc(CCNC(=O)C(=O)c2cn(CC(=O)N3CCOCC3)c3ccccc23)cc1	8%	20%	3	12%	15%
COCCNc1nc(Nc2ccc(C)cc2C)c2sccc2n1	1.8µM*	1.5µM*	18	?	?
COc1ccc(CN(C(=O)Nc2cc(C)ccc2C)C2CCN(C(C)=O)CC2)cc1	-7%	?	nt	nt	nt
COc1cc(N2CCC(O)CC2)ccc1Nc1nnc(Cl)c(Nc2ccccc2S(C)(=O)=O)n1	21µM*	16µM*	36	-16%	?
Cc1ccc2onc(CC(=O)N3CCN(c4ccc(F)cc4)CC3)c2c1	15µM*	?	nt	nt	nt
CCN1CCN(c2cc(C)c3cc(NC(=S)N4CCCC4)ccc3n2)CC1	-2%	-24%	-1	-9%	?
O=C1NC[C@@H](CCCCN2C[C@H](Cc3ccccc3)N(CCc3ccccc3)C(=O)C2=O)N(CCc2ccccc2)C1=O	-8%	-20%	-19	?	2%
COc1ccc(-c2noc(CN(C)Cc3ccccc3)n2)cc1	-16%	18µM*	24	7%	9%
O=C(Nc1cc(Cl)cc(Cl)c1)C1CC(=O)N(C2CCCC2)C1 (configuration not stated)	?	?	?	-20%	-2%
COc1cccc(C2SCC(=O)N2c2ccc(Br)cc2)c1OC (configuration not stated)	23µM*	?	-18	-2%	-2%
COc1cc2cc(C(c3nnnn3C(C)(C)C)N3CCc4ccccc43)c(=O)[nH]c2cc1OC (configuration not stated)	-35%	21µM*	-13	-8%	-8%
CN(CC(=O)Nc1cccc(F)c1)C(=O)c1cc(=O)[nH]c2ccccc12	-5%	15%	-16	0%	-4%

Source: PubChem (National Center for Advancing Translational Sciences (NCATS))
